VCAM1 TNFa pot: enhances TNF alpha induced VCAM1 expression in HUVEC | actives 0.19% (n = 93,000) | activation, % at 2 µM | HUVEC TNFa-stimulated VCAM-1 immunofluorescence, high-content imaging; scaled per plate to unstimulated/TNFa-only wells;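 active = activation above the screen mean plus 3 SD, with well images confirming the hit on visual review, cut at about 28% in these data, passing the limit was not always enough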;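 note: signal is the number of cytoplasmic VCAM-1 stained grains per positive cell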
VCAM1 pot conf: enhancers of VCAM1 induction in HUVEC – imaging, triplicate retest, confirmation; shares compounds with VCAM1 TNFa pot; HUVEC TNFa-stimulated VCAM-1 immunofluorescence imaging; activation, % at 2 µM; 230 tested, under 10 active;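 active = activation above 30% in triplicate retests at 2 µM, then confirmed by visual review of the well images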;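 note: scaled per plate between unstimulated and TNFa-stimulated DMSO control wells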
The depositor's hits bear a star. The sample as a whole holds a higher share of hits than the screen did.

SMILES | VCAM1 TNFa pot | others
C=C1N2CCC(CC2)C1(O)c1ccccc1C (centres undefined) | -41
O=C(N/N=C1/CN2CCC1CC2)c1cccc(O)c1 | 3
Cn1c(=O)cc(OCC(=O)N2CCN(Cc3ccc4c(c3)OCO4)CC2)c2ccccc21 | -16
CCC(=O)OC1(c2cccc(C)c2)CC(C)N(C)CC1C (centres undefined) | -4
O=P(/C(=N/O)N1CCOCC1)(N1CCOCC1)N1CCOCC1 | -1
CCCC12CN3CN(C1)CC(CCC)(C3)C2O (centres undefined) | 33* | VCAM1 pot conf=-20
O=C(c1ccncc1)C12CN3CN(CN(C3)C1)C2 | 2
CC1N(O)C2CCCCCC2N1O (centres undefined) | 0
CCNc1ccc(P(=S)(N(C)C)N(C)C)cc1 | -21
CCOc1cccc(OCC)c2c(C)[n+](CC3CCCO3)c(C)c1-2 (centres undefined) | 32* | VCAM1 pot conf=4

High-throughput results (PubChem BioAssay)
